According to publication PMC7862700, “An all-to-all approach to the identification of sequence-specific readers for epigenetic DNA modifications on cytosine”:

Experiments:
Assay in all cases: DAPPL (digital affinity profiling via proximity ligation, sequencing); 10 mM Tris-HCl pH 7.5, 50 mM NaCl, 1 mM DTT, 4% glycerol, room temperature, 30 min; GST-TFs on glutathione beads, 16-mer random dsDNA library, 0.1% formaldehyde crosslink after washing; high values mean tight binding
Settings in all cases: protein: recombinant; tags: N-terminal GST; dsDNA, one strand shown
FLI1 = target: T1, FLI1 (Homo sapiens, UniProt Q01543 1-452)
T1 sequence: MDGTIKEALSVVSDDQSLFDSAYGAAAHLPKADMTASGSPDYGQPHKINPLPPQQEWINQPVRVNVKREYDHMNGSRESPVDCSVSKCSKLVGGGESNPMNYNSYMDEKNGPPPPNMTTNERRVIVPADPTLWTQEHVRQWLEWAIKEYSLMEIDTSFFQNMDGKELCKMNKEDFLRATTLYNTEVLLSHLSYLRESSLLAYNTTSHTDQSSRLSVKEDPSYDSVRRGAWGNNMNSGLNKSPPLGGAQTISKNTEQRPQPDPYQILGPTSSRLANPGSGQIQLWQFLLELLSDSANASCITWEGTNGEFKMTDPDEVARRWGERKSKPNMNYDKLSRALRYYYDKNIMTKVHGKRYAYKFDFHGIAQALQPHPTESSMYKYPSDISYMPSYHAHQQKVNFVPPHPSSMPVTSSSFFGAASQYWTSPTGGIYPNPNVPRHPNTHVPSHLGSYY
Method in brief: (§1)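 Human transcription factors carrying a GST fusion were produced in yeast, bound to glutathione beads, tagged with DNA barcodes and pooled together with a tag-only sample. Each pool was held with 200 nmole of a random double-stranded 16-mer DNA library in Tris/NaCl/DTT/glycerol buffer for 30 min at room temperature, then washed, crosslinked in 0.1% formaldehyde, proximity-ligated with BsaI/T4 ligase (1 h, 37 °C), PCR-amplified and sequenced on an Illumina NextSeq500. Binding signal is the read frequency of each hexamer for a given factor divided by its frequency in the tag-only sample.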

ELK1 = target: T2, ELK1 (Homo sapiens, UniProt P19419 1-428)
T2 sequence: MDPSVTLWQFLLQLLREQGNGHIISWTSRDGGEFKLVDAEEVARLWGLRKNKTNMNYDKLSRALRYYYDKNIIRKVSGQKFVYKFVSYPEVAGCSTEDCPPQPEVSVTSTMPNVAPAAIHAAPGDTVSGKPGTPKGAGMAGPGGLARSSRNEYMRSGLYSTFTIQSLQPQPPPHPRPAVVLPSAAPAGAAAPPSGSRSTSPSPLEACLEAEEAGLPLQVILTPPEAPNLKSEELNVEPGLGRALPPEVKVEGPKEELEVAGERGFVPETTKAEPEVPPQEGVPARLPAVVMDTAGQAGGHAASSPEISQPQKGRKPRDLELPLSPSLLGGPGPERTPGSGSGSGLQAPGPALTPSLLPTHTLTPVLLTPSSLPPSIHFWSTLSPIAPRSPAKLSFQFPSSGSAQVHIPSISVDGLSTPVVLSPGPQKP
Method in brief: as §1

GABPA = target: T3, GABPA (Homo sapiens, UniProt Q06546 1-454)
T3 sequence: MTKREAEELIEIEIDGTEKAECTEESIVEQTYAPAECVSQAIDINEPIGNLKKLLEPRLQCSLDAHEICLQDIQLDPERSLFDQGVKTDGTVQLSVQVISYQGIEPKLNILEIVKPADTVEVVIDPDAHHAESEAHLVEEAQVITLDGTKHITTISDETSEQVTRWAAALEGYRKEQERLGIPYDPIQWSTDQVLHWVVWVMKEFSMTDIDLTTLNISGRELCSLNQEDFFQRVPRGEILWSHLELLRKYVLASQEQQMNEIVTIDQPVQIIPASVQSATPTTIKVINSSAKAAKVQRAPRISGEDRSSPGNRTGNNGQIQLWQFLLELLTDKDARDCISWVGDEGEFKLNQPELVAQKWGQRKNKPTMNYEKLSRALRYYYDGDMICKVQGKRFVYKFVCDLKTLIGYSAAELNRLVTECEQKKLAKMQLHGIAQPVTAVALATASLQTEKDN
Method in brief: as §1

ERG = target: T4, ERG (Homo sapiens, UniProt P11308 1-479)
T4 sequence: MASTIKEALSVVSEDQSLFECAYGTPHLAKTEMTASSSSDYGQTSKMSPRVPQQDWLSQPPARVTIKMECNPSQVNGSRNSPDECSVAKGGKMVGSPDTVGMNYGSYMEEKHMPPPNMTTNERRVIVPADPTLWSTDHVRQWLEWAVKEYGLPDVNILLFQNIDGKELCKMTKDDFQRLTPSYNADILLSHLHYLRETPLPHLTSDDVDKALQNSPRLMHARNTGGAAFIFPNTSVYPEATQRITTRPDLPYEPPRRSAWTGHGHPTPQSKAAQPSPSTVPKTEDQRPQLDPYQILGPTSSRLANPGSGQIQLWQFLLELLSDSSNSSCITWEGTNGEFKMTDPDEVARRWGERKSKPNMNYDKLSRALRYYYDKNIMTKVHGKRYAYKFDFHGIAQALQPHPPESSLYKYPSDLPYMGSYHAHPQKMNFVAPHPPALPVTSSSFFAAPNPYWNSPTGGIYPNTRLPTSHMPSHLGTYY
Method in brief: as §1

ELF1 = ELF1 (Homo sapiens, UniProt P32519 1-619)
Chain of ELF1 (P32519 whole entry): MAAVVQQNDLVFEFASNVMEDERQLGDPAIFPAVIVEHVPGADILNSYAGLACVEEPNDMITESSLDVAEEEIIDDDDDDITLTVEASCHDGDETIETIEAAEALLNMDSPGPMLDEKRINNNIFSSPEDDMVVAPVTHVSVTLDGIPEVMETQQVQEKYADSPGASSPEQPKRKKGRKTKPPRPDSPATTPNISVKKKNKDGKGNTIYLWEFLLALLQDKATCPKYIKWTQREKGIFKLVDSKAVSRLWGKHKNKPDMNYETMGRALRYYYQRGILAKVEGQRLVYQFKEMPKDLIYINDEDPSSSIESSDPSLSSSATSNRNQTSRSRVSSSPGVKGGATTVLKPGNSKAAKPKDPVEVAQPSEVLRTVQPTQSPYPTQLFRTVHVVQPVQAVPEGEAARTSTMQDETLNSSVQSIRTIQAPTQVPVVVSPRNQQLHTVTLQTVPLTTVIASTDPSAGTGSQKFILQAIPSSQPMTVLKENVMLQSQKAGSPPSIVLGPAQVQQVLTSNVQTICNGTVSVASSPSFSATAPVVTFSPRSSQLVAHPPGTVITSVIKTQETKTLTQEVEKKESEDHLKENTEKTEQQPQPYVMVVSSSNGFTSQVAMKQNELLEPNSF
Method in brief: as §1

EHF = target: T5, EHF (Homo sapiens, UniProt Q9NZC4 1-300)
T5 sequence: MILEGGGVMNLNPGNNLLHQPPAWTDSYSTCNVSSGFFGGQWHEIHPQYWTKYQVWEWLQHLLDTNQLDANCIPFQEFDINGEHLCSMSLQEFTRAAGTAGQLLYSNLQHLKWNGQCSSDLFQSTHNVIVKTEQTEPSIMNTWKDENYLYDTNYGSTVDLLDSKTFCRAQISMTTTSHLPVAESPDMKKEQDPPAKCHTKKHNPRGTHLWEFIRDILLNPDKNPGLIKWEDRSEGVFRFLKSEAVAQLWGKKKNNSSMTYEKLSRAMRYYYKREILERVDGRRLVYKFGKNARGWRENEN
Method in brief: as §1

SPI1 = SPI1 (Homo sapiens, UniProt P17947 1-270)
Method in brief: as §1

SPIB = SPIB (Homo sapiens, UniProt Q01892 1-262)
Chain of SPIB (Q01892 whole entry): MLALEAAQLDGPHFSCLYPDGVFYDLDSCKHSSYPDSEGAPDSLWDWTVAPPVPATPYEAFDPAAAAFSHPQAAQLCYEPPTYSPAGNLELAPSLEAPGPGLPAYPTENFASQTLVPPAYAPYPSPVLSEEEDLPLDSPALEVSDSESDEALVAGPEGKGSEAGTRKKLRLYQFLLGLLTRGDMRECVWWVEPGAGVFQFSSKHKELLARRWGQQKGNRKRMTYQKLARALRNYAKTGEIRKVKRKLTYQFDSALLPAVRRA
Method in brief: as §1

FEV = target: T6, FEV (Homo sapiens, UniProt Q99581 1-238)
T6 sequence: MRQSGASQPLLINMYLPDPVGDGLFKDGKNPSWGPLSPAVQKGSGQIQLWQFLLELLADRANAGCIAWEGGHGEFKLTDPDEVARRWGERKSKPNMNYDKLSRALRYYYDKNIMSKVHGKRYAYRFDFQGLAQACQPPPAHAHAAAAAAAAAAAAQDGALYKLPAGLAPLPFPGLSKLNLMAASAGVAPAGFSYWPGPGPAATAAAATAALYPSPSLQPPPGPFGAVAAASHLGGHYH
Method in brief: as §1

ETV5 = ETV5 (Homo sapiens, UniProt P41161 1-510)
Chain of ETV5 (P41161 whole entry): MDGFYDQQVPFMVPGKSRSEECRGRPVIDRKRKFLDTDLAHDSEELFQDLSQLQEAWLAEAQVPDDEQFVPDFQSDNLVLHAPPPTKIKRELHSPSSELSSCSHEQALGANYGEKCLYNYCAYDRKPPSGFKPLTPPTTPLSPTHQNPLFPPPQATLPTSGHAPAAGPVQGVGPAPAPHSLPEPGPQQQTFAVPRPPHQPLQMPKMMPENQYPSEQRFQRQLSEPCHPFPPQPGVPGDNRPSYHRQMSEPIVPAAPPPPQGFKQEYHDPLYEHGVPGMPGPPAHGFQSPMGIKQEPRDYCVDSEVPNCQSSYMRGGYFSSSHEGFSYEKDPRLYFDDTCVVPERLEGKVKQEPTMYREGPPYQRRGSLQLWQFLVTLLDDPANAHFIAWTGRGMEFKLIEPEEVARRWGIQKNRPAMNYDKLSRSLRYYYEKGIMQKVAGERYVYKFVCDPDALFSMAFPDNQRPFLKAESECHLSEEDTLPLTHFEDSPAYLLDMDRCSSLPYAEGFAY
Method in brief: as §1

SPIC = target: T7, SPIC (Homo sapiens, UniProt Q8N5J4 1-248)
T7 sequence: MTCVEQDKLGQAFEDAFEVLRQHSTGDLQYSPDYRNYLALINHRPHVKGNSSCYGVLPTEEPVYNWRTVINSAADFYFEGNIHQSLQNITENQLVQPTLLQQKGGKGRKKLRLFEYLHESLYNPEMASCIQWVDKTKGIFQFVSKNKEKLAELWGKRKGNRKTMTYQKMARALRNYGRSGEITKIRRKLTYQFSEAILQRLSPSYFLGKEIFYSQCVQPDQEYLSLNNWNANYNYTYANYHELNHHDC
Method in brief: as §1

ELF4 = ELF4 (Homo sapiens, UniProt Q99607 1-663)
Chain of ELF4 (Q99607 whole entry): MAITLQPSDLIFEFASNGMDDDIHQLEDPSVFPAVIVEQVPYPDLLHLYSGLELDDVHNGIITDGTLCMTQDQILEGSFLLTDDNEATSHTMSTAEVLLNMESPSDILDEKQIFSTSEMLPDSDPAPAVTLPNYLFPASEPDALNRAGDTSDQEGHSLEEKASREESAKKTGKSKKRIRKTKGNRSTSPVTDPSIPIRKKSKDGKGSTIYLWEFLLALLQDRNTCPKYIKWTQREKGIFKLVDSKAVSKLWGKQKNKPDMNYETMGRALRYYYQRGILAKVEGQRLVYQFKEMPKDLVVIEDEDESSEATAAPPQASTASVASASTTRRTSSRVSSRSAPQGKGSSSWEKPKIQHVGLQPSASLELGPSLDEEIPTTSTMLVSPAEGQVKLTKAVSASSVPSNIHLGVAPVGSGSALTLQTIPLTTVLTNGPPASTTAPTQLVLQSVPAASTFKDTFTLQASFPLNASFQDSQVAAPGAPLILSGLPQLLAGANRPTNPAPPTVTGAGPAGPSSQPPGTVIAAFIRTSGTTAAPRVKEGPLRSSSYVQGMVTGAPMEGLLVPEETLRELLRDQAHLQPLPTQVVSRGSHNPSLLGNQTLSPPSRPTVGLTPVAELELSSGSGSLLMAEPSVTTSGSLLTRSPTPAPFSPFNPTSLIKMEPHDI
Method in brief: as §1

ELK4 = target: T8, ELK4 (Homo sapiens, UniProt P28324-2 1-405)
T8 sequence: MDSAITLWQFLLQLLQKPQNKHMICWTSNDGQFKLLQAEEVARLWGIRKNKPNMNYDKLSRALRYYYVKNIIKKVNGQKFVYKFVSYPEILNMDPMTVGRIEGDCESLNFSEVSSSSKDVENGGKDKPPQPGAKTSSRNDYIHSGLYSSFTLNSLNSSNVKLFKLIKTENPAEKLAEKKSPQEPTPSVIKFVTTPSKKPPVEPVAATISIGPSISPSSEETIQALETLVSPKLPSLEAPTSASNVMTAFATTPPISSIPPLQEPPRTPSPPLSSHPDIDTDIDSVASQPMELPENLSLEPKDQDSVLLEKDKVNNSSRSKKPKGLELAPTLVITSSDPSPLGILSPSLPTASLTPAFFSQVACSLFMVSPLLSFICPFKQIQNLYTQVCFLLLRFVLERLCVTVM
Method in brief: as §1

ETV2 = target: T9, ETV2 (Homo sapiens, UniProt O00321 1-342)
T9 sequence: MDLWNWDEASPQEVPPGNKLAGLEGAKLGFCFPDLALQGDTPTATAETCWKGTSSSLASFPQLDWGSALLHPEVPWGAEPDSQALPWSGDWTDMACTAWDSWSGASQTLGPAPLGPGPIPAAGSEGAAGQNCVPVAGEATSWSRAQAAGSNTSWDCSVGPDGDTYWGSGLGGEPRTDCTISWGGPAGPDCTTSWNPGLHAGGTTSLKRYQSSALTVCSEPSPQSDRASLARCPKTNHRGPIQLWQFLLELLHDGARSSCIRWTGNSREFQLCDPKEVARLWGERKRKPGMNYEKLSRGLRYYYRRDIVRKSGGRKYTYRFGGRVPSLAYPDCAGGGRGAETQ
Method in brief: as §1

ELF3 = target: T10, ELF3 (Homo sapiens, UniProt P78545 1-371)
T10 sequence: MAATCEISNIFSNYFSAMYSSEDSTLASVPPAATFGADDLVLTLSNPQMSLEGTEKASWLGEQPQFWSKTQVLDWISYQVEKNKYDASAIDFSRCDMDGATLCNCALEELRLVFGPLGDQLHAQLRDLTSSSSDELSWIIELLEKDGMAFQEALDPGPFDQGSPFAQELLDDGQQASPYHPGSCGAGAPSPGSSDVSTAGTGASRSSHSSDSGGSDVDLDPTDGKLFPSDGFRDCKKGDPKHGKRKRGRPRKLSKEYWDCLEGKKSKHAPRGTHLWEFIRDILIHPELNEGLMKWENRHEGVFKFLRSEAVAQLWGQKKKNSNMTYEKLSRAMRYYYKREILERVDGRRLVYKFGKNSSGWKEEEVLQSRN
Method in brief: as §1

ETV1 = ETV1 (Homo sapiens, UniProt P50549 1-477)
Chain of ETV1 (P50549 whole entry): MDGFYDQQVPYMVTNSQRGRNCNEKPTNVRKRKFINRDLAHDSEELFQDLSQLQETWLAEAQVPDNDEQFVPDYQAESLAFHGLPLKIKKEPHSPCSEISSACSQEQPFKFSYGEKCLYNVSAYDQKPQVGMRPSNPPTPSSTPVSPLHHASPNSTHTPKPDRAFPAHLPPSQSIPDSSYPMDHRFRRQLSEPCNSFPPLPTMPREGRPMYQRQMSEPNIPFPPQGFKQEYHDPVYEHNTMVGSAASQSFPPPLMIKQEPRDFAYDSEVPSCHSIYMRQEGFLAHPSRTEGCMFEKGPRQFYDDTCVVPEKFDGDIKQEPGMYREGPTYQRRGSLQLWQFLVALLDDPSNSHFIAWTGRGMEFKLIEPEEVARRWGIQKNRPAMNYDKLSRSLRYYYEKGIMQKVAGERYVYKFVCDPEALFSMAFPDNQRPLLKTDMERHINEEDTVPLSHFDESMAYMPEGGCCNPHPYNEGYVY
Method in brief: as §1

ELK3 = target: T11, ELK3 (Homo sapiens, UniProt P41970 1-407)
T11 sequence: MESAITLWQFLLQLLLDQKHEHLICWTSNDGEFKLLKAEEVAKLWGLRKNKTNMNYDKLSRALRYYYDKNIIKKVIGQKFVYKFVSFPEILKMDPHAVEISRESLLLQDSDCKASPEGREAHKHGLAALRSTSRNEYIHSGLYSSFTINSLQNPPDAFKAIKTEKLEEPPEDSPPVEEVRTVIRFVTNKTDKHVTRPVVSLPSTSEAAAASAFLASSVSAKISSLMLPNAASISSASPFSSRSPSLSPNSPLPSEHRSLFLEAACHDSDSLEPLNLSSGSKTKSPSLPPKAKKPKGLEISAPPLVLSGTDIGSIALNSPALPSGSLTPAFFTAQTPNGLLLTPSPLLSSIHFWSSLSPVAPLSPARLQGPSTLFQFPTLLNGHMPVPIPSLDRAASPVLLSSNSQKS
Method in brief: as §1

| Sequence | binding signal (FLI1) | binding signal (ELK1) | binding signal (GABPA) | binding signal (ERG) | binding signal (ELF1) | binding signal (EHF) | binding signal (SPI1) | binding signal (SPIB) | binding signal (FEV) | binding signal (ETV5) | binding signal (SPIC) | binding signal (ELF4) | binding signal (ELK4) | binding signal (ETV2) | binding signal (ELF3) | binding signal (ETV1) | binding signal (ELK3) |
| --- | --- | --- | --- | --- | --- | --- | --- | --- | --- | --- | --- | --- | --- | --- | --- | --- | --- |
| CAACAC | 1.13 fold enrichment (6-mer frequency, TF over GST control) | 1.23 fold enrichment (6-mer frequency, TF over GST control) | 1.19 fold enrichment (6-mer frequency, TF over GST control) | 1.1 fold enrichment (6-mer frequency, TF over GST control) | 1.13 fold enrichment (6-mer frequency, TF over GST control) | 1.09 fold enrichment (6-mer frequency, TF over GST control) | 1.06 fold enrichment (6-mer frequency, TF over GST control) | 1.06 fold enrichment (6-mer frequency, TF over GST control) | 1.11 fold enrichment (6-mer frequency, TF over GST control) | 1.07 fold enrichment (6-mer frequency, TF over GST control) | 1.08 fold enrichment (6-mer frequency, TF over GST control) | 1.14 fold enrichment (6-mer frequency, TF over GST control) | 1.2 fold enrichment (6-mer frequency, TF over GST control) | 1.08 fold enrichment (6-mer frequency, TF over GST control) | 1.09 fold enrichment (6-mer frequency, TF over GST control) | 1.11 fold enrichment (6-mer frequency, TF over GST control) | – |
| GCCCGC | 1.09 fold enrichment (6-mer frequency, TF over GST control) | 1.15 fold enrichment (6-mer frequency, TF over GST control) | 1.1 fold enrichment (6-mer frequency, TF over GST control) | 1.1 fold enrichment (6-mer frequency, TF over GST control) | 1.07 fold enrichment (6-mer frequency, TF over GST control) | 1.09 fold enrichment (6-mer frequency, TF over GST control) | 1.01 fold enrichment (6-mer frequency, TF over GST control) | 1.03 fold enrichment (6-mer frequency, TF over GST control) | 1.11 fold enrichment (6-mer frequency, TF over GST control) | 1.02 fold enrichment (6-mer frequency, TF over GST control) | 1.34 fold enrichment (6-mer frequency, TF over GST control) | 1.19 fold enrichment (6-mer frequency, TF over GST control) | 1.15 fold enrichment (6-mer frequency, TF over GST control) | 1.16 fold enrichment (6-mer frequency, TF over GST control) | – | 1.06 fold enrichment (6-mer frequency, TF over GST control) | 1.24 fold enrichment (6-mer frequency, TF over GST control) |
